High-throughput results deposited in PubChem BioAssay by several laboratories.
The list is not random: actives were taken first. Their share in the collection is about 21%.
CYP2C9 inhib = inhibitors of human CYP2C9. P11712. CYP2C9 Supersomes, luciferin-H conversion, luminescence. 96,000 tested, 20% active. inhibition, % at 5 µM. AID 777;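 active means blocking of liver enzyme CYP2C9 beyond about 50% at 5 µM, limit read from the data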
Target sequence (P11712 whole entry, looked up): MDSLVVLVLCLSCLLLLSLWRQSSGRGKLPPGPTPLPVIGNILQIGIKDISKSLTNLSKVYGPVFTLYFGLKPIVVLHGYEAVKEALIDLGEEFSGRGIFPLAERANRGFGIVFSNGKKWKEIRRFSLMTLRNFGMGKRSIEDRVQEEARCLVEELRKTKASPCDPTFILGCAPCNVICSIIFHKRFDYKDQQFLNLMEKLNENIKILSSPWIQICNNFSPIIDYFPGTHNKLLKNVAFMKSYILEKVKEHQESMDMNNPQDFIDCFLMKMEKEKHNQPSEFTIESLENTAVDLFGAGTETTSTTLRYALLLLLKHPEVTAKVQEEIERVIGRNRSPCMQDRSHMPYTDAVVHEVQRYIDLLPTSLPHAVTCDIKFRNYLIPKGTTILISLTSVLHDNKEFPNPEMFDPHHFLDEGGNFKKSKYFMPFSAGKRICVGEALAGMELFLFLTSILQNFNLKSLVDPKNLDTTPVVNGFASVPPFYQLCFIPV
CYP2C19 inh = human CYP2C19 inhibition; P33261; CYP2C19 Supersomes, luciferin-H EGE luminescence, 30 min; 96,000 tested, 21% active; AID 778; inhibition, % at 5 µM;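 active means CYP2C19 inhibition above a set limit at 5 µM in the primary screen, cut at about 50% in these data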;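 further: plate controls were negative control wells for no effect and 2.5 mM tranylcypromine positive control for full effect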
MRP resist rev = reverses drug resistance mediated by MRP; AID 602; differential viability (reversal), % at 10 µM; H69AR cells + 2 uM doxorubicin, CellTiter-Glo, 72 h; 85,000 tested, 0.04% active;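 active means viability drop by adding the cancer drug above about 55%, with treated viability meeting a 40% cutoff, limit read from the data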;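 further: viability without doxorubicin minus viability with 2 µM doxorubicin for each compound; larger differential means the compound sensitizes cells more to doxorubicin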
MRP1 act = activates MRP-1 | H69AR cells + doxorubicin, viability rescue, CellTiter-Glo | viability increase, % at 10 µM | 140,000 tested, 0.61% active | AID 799;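 active means viability gain under doxorubicin at or above a set limit, the compound median plus 3 SD, cut at about 4.7% in these data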;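 further: MRP-1 overexpressing cells given doxorubicin 25 µM after compound pretreatment; 18-22 h compound pretreatment then 72 h with doxorubicin before readout; 0% = doxorubicin-only wells and 100% = vehicle-treated cells without doxorubicin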
CYP2C19 activ = activators of human cytochrome P450 2C19; P33261; AID 1025; activation factor at 5 µM; 96,000 tested, under 10 active; recombinant CYP2C19, luciferin-H EGE luminescence; hits give high values; 0 = fully inhibited enzyme, 1 = untreated enzyme;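 active means activation factor of at least 2 at 5 µM in the primary screen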;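 further: 0 = wells with 2.5 mM tranylcypromine and 1 = vehicle-only wells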
CYP2C9 act = activators of human CYP2C9; 96,000 tested, 1.4% active; P11712; activation factor at 5 µM; recombinant CYP2C9, luciferin-H conversion, luminescence; hits give high values; factor 1 = untreated enzyme, 0 = blocked;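 active means activation factor of 2 or more for CYP2C9 at a 5 µM dose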;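 further: 0 = sulfaphenazole-blocked wells and 1 = vehicle-only wells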
Numbers without * were called inactive.

Results for O=C(O)c1cnc(-c2ccccc2)nc1Sc1ccc(Cl)cc1 ?
CYP2C9 inhib: 61.0*; CYP2C19 inh: 3.5; MRP1 act: -2.3; CYP2C19 activ: 1; CYP2C9 act: 0.4

Results for CCOC(=O)C1=C(C)NC(C)=C(C(=O)OCC)C1c1sccc1C ?
CYP2C9 inhib: 90.3*; CYP2C19 inh: 56.1*; MRP1 act: 1.4; CYP2C19 activ: 0.4; CYP2C9 act: 0.1

How did CC#CCCCC(=O)Nc1ccccc1C(=O)O do in these assays?
CYP2C9 inhib: 23.3; CYP2C19 inh: -9.0; MRP resist rev: 2.0; MRP1 act: -2.1; CYP2C19 activ: 1.1; CYP2C9 act: 0.8

What do the screens show for `COCCn1c(C2CCCCC2)nc2sc3ccccc3c(=O)c2c1=O`?
CYP2C9 inhib: 76.7*; CYP2C19 inh: 61.4*; MRP resist rev: -7.7; MRP1 act: -1.1; CYP2C19 activ: 0.4; CYP2C9 act: 0.2

What do the screens show for `O=C(Nc1ccccc1)c1ccc(N2CCN(c3ccccn3)CC2)c(S(=O)(=O)N2CCOCC2)c1`?
CYP2C9 inhib: 90.7*; CYP2C19 inh: 92.4*; MRP resist rev: -12.5; MRP1 act: -0.3; CYP2C19 activ: 0.1; CYP2C9 act: 0.1

How did CCOC(=O)CSC1=C(C#N)C(c2ccc(Cl)cc2)CC(=O)N1 (stereo unspecified) do in these assays?
CYP2C9 inhib: 98.5*; CYP2C19 inh: 95.5*; MRP resist rev: 11.2; MRP1 act: -1.6; CYP2C19 activ: 0; CYP2C9 act: 0

Results for COc1cccc(-c2nc(CS(=O)(=O)CC(=O)N3CCc4ccccc43)c(C)o2)c1 ?
CYP2C9 inhib: -17.5; CYP2C19 inh: 20.6; MRP resist rev: -13.2; MRP1 act: -0.4; CYP2C19 activ: 0.8; CYP2C9 act: 1.2

How did CCc1nnc(NC(=O)Cn2nc(-c3ccc(OC)c(OC)c3)ccc2=O)s1 do in these assays?
CYP2C9 inhib: 22.0; CYP2C19 inh: 6.3; MRP resist rev: -0.1; MRP1 act: -1.8; CYP2C19 activ: 0.9; CYP2C9 act: 0.8

Results for Cn1c(SCC2CCCCC2)nnc1-c1ccncc1 ?
CYP2C9 inhib: 87.2*; CYP2C19 inh: 99.8*; MRP resist rev: 7.8; MRP1 act: -1.1; CYP2C19 activ: 0; CYP2C9 act: 0.1

What do the screens show for `CC(C)(C)N=C1NC(=NC(C)(C)C)c2ccccc21`?
CYP2C9 inhib: 9.1; CYP2C19 inh: -0.9; MRP resist rev: -8.4; MRP1 act: -2.5; CYP2C19 activ: 1; CYP2C9 act: 0.9

Results for COc1cc(NC(=O)c2ccc3c(c2)OCO3)ccc1NC(=O)C(C)C ?
CYP2C9 inhib: 43.5; CYP2C19 inh: 45.3; MRP resist rev: -13.3; MRP1 act: -0.4; CYP2C19 activ: 0.5; CYP2C9 act: 0.6

What do the screens show for `CN(C)CCCOC(=O)CCc1ccccc1`?
CYP2C9 inhib: 2.0; CYP2C19 inh: 7.7; MRP resist rev: 8.8; MRP1 act: -1.4; CYP2C19 activ: 0.9; CYP2C9 act: 1

What do the screens show for `CC(C)(O[C@@H]1O[C@H](CO)[C@@H](O)[C@H](O)[C@H]1O)[C@H]1Cc2cc3ccc(=O)oc3cc2O1`?
MRP1 act: -1.8

What do the screens show for `c1ccc(OCc2nnc3sc(-c4cccs4)nn23)cc1`?
CYP2C9 inhib: 58.4*; CYP2C19 inh: 53.2*; MRP resist rev: -7.8; MRP1 act: -1.1; CYP2C19 activ: 0.5; CYP2C9 act: 0.4

Results for Cn1c(SCCCC(=O)c2ccc(Br)cc2)nnc1-c1ccncc1 ?
CYP2C9 inhib: 93.0*; CYP2C19 inh: 74.8*; MRP resist rev: -0.1; MRP1 act: -1.9; CYP2C19 activ: 0.3; CYP2C9 act: 0.1

Results for O=C(Nc1nc2ccc(SC(F)F)cc2s1)c1ccc(NS(=O)(=O)c2ccc(F)c(F)c2)cc1 ?
MRP1 act: -4.5

What do the screens show for `Cc1ccc2nc(SCC(=O)Nc3cc(C(F)(F)F)ccc3N3CCOCC3)[nH]c2c1`?
CYP2C9 inhib: 28.4; CYP2C19 inh: 37.1; MRP resist rev: -17.6; MRP1 act: -2.4; CYP2C19 activ: 0.6; CYP2C9 act: 0.7

Results for CCn1c(SCC(=O)Nc2cc3oc4ccccc4c3cc2OC)nnc1-c1cccs1 ?
CYP2C9 inhib: 55.3*; CYP2C19 inh: 40.9; MRP resist rev: -1.1; MRP1 act: -2.3; CYP2C19 activ: 0.6; CYP2C9 act: 0.4

What do the screens show for `CS(=O)(=O)N1CCCC(C(=O)NCCc2ccc(Cl)cc2)C1` (stereo unspecified)?
CYP2C9 inhib: 9.0; CYP2C19 inh: 4.5; MRP resist rev: 1.0; MRP1 act: 0.4; CYP2C19 activ: 1; CYP2C9 act: 0.9

Results for COc1ccc(C(=O)NC2(C(F)(F)F)C(=O)Nc3c2c(=O)[nH]c(=O)n3CCc2ccc(OC)c(OC)c2)cc1 (stereo unspecified) ?
CYP2C9 inhib: 8.6; CYP2C19 inh: 7.5; MRP resist rev: -0.7; MRP1 act: 0.1; CYP2C19 activ: 0.9; CYP2C9 act: 0.9

Results for CCOC(=O)c1sc(NC(=O)c2cccs2)cc1C ?
CYP2C9 inhib: 64.6*; CYP2C19 inh: 43.2; MRP resist rev: -4.3; MRP1 act: -2.8; CYP2C19 activ: 0.6; CYP2C9 act: 0.4

What do the screens show for `Cc1cccc(C)c1N=Cc1c(O)n(-c2nccs2)c(=O)c2ccccc12`?
MRP1 act: 6.2*

What do the screens show for `CC(C)(C)n1ncc2c(=O)n(Cc3c(F)cccc3Cl)cnc21`?
CYP2C9 inhib: 31.9; CYP2C19 inh: 86.9*; MRP1 act: -0.1; CYP2C19 activ: 0.1; CYP2C9 act: 0.7

How did CCc1cc2ccccc2nc1SCC(=O)Nc1cc(OC)c(OC)cc1C(=O)O do in these assays?
MRP1 act: -1.9

How did Cn1nnnc1SCc1csc(Nc2ccccc2)n1 do in these assays?
CYP2C9 inhib: -277.3; CYP2C19 inh: 16.6; MRP resist rev: -8.8; MRP1 act: -0.7; CYP2C19 activ: 0.8; CYP2C9 act: 3.8*

Results for COc1ccc(/C=N/NC(=O)CN(C2=NS(=O)(=O)c3ccccc32)c2ccccc2)cc1OC ?
MRP1 act: -1.9

How did C=CCSc1nc(O)c(CC)c(=O)n1C(C)CC (stereo unspecified) do in these assays?
CYP2C9 inhib: 31.1; CYP2C19 inh: 63.3*; MRP resist rev: -9.8; MRP1 act: -1.3; CYP2C19 activ: 0.4; CYP2C9 act: 0.7

What do the screens show for `CCCCn1c(=O)c(CCC(=O)OCC(=O)Nc2ccc(F)c(Cl)c2)nc2ccccc21`?
MRP1 act: -1.7

Results for C=CCN(CC=C)C(=S)NC(=O)c1ccc(C)c(Br)c1 ?
MRP1 act: -1.3

How did CCc1ccc2[nH]c(=O)c(CN(Cc3ccc4c(c3)OCO4)Cc3nnnn3C3CCCC3)cc2c1 do in these assays?
CYP2C9 inhib: 60.5*; CYP2C19 inh: 30.4; MRP resist rev: 0.6; MRP1 act: -2.3; CYP2C19 activ: 0.7; CYP2C9 act: 0.4

How did O=C(c1ccccc1)N1CCN(c2ncnc3sc4c(c23)CCC4)CC1 do in these assays?
CYP2C9 inhib: 82.9*; CYP2C19 inh: 92.2*; MRP resist rev: -18.6; MRP1 act: -1.5; CYP2C19 activ: 0.1; CYP2C9 act: 0.2
